# Laboratory results as given in PubChem BioAssay.
# Activity calls are given as the source filed them.
# Legend:
# [1] = compounds binding Alexa647 anti-His antibody – biochemical, small-molecule microarray, 635 nm fluorescence, artefact control for SMM control protein annotation, primary screen (AID 1128); details: higher = more signal;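 also: score merges feature fluorescence with signal-to-noise for each printed compound spot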
# [2] = system: Human papillomavirus type 1a E7 protein (residues 1-88); experiment: HPV1a E7 small-molecule binders, primary screen, biochemical, small-molecule microarray, residues 1-88, 635 nm (AID 1129); details: small-molecule microarray binding, fluorescence 635 nm; higher = more signal
# [3] = target: Focal adhesion kinase 1 (Homo sapiens) (UniProt Q05397); experiment: PTK2 protein binding on printed compound slides – biochemical, small-molecule microarray, 635/667 nm fluorescence, BSA, DTT, primary screen (AID 1130); details: 635 nm fluorescence, higher = more signal;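 also: composite of spot emission at 667 nm and signal to noise over triplicate slides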
# Chain of Focal adhesion kinase 1 (Homo sapiens) (Q05397 whole entry, looked up): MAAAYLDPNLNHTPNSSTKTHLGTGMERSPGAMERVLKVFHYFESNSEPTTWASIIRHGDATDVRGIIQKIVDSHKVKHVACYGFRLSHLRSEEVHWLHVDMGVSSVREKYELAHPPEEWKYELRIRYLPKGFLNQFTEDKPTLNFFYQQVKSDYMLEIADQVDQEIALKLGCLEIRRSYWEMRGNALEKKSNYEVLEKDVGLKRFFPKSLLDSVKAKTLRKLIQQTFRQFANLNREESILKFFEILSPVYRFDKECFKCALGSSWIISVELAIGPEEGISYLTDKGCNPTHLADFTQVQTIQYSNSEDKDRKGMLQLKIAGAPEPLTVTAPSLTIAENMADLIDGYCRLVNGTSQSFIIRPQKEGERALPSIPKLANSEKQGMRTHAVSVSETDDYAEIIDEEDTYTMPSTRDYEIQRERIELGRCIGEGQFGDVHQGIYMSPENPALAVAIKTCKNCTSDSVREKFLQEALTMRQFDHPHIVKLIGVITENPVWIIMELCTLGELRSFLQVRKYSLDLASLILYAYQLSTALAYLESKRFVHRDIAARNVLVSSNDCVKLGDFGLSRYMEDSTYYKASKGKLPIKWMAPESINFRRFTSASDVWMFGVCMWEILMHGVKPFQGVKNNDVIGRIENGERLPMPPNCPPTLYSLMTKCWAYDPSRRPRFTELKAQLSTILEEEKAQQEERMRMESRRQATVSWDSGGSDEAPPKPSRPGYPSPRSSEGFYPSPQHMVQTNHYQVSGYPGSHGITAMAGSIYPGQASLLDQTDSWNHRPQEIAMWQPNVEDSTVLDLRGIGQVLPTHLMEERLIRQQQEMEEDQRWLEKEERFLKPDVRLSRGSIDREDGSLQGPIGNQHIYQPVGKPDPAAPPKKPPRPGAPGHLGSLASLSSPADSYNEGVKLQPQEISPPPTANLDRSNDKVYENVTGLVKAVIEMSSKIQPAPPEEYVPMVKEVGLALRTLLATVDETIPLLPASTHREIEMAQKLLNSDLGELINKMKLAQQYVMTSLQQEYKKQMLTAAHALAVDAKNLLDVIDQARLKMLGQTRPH
# [4] = system: Fibrinogen (Alexa647-labelled); experiment: Alexa647-fibrinogen binding to printed small molecules – biochemical, small-molecule microarray, 635/667 nm fluorescence, artefact control for SMM control-protein annotation, profiling panel (AID 1131); details: fibrinogen-A647 binding fluorescence, higher = more signal;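 also: z-score merges 667 nm fluorescence with per-spot signal-to-noise over triplicate slides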
# [5] = target: Follistatin (Homo sapiens) (UniProt P19883); experiment: FST protein binding to printed compounds – biochemical, small-molecule microarray, 635/667 nm fluorescence, primary screen (AID 1132); details: 635 nm fluorescence, higher = more signal
# Chain of Follistatin (Homo sapiens) (P19883 whole entry, looked up): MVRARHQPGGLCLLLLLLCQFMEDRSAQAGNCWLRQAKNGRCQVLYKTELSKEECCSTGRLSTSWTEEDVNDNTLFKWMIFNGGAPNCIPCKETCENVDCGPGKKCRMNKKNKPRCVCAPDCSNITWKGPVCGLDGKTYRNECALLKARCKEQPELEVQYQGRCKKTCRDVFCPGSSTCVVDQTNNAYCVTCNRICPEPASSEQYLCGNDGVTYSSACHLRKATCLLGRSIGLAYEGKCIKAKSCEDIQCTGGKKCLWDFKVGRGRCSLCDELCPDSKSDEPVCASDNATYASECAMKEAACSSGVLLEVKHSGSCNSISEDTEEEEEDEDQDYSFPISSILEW
# [6] = target: Fibroblast growth factor 2 (Homo sapiens) (UniProt P09038); experiment: basic fibroblast growth factor binding to printed compounds – biochemical, small-molecule microarray, 635/667 nm fluorescence, primary screen (AID 1133); details: FGF2, fluorescence 635/667, higher = more signal
# Chain of Fibroblast growth factor 2 (Homo sapiens) (P09038 whole entry, looked up): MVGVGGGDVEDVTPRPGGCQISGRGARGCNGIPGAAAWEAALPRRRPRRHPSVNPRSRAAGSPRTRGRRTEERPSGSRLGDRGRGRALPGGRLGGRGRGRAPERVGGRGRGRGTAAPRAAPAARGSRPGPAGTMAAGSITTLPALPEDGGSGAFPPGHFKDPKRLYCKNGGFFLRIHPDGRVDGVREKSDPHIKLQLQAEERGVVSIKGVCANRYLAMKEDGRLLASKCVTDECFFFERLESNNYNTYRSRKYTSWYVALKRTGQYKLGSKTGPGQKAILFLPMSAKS
# [7] = JC-1 mitochondrial potential readout, lung cancer cells – cell-based, A549, JC-1 fluorescence, basal, 24 h, 100 nL, profiling panel (AID 1138); details: higher = more signal;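 also: A549 lung adenocarcinoma cells under basal conditions with no added stimulus; test concentration not given here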
# Lefty1 = Lefty1 protein binding to printed compounds – biochemical, small-molecule microarray, 635/667 nm fluorescence, primary screen (AID 1139); details: fluorescence 635/667, higher = more signal
# [8] = system: wheat germ agglutinin (Triticum aestivum), Alexa647-labelled; experiment: Alexa647-WGA lectin binding to printed small molecules – biochemical, small-molecule microarray, 635/667 nm fluorescence, artefact control for SMM control-protein annotation, profiling panel (AID 1140); details: WGA-A647 binding, 635 nm fluorescence, higher = more signal;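 also: score merges 667 nm feature emission with signal to noise over triplicate slides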
# [9] = target: Luciferin 4-monooxygenase (Photinus pyralis) (UniProt P08659); experiment: inhibition of purified Photinus pyralis luciferase – biochemical, luminescence, purified enzyme, 2006 set, primary screen (AID 1141); details: purified firefly luciferase, SteadyGlo luminescence, 30 min; higher = more signal, called active from +8 up or from −8 down;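 also: cell-free assay with purified firefly luciferase at 100 ng per well in PBS; test concentration not given here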
# Chain of Luciferin 4-monooxygenase (Photinus pyralis) (P08659 whole entry, looked up): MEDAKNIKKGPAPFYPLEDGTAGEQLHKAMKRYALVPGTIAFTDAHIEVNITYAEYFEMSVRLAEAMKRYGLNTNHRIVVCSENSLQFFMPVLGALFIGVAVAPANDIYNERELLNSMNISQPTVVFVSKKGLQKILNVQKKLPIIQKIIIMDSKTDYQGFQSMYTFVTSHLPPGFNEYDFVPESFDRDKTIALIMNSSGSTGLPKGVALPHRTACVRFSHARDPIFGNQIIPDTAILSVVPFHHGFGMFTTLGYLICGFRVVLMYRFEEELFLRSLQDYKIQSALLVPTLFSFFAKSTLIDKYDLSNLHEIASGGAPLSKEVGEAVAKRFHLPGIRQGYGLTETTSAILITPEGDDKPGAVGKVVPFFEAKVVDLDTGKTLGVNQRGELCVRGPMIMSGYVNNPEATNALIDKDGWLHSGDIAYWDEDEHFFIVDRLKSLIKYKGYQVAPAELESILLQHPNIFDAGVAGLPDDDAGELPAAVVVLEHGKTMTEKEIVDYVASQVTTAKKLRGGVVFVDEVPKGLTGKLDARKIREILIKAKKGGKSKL
Structure (SMILES),composite z-score [1],composite z-score [2],composite z-score [3],composite z-score [4],composite z-score [5],composite z-score [6],z-score [7],composite z-score (Lefty1),composite z-score [8],z-score [9]
O=C1OCCC/C=C\[C@H]2OC34C=CCN(CCN5CCOCC5)C(=O)[C@H]3N(CCCCCO)C(=O)[C@@H]4C12 (stereo not given in full),-0.265,-2.02,-1.29,-1.25,-0.267,-0.821,-0.203,-0.84,-0.858,0.32 (inactive)
[N-]=[N+]=NCc1ccccc1C[C@@]1(C(=O)O)N=C(c2ccc(OCCCO)cc2)O[C@@H]1c1ccccc1N=[N+]=[N-],1.36,1.22,0.581,1.02,0.622,-0.316,0.376,0.42,0.415,-8.1 (active)
CCc1cccc(NC(=O)O[C@H]2[C@H](OC(=O)Nc3ccccc3)[C@@H](OC(=O)Nc3ccccc3)[C@@H](OC)O[C@@H]2CO)c1,0.51,1.29,0.497,0.978,1.4,0.786,-1.47,0.937,0.966,0.846 (inactive)
O=C(CS)NCCCCCCNC(=O)[C@@H]1C[C@@H]2C(=O)N[C@@H](Cc3ccccc3)C(=O)N2[C@@H]1c1ccc(O)cc1,2.75,1.24,0.874,0.255,1.38,1.73,-1.39,1.48,0.072,-0.663 (inactive)
C=CCOC(=O)[C@@H]1[C@H]2C(=O)O[C@H](c3ccccc3)[C@H](c3ccccc3)N2[C@H](c2ccc(OCCOC(=O)[C@H]3C[C@H]4C(=O)N5CCC[C@H]5C(=O)N4[C@H]3c3ccc(O)cc3)cc2)[C@@]12C(=O)Nc1ccccc12,0.912,1.2,0.782,0.81,1.37,1.58,-1.47,0.872,0.93,-0.803 (inactive)
Cc1ccccc1C(O)C1C=CC2C(=O)N(c3ccccc3)C(=O)C2N1Nc1ccc(C#N)cc1 (stereo not given),2.68,1.21,0.842,0.523,0.683,0.302,-0.638,0.0979,1,-1.33 (inactive)
CC(=O)NCCCC[C@@H]1NC(=O)[C@@H]2C[C@H](C(=O)NCc3ccc(F)cc3)[C@H](c3cccc(OCCO)c3)N2C1=O,1.6,0.308,-0.135,0.371,1.3,1.7,1.25,0.115,-0.087,-0.425 (inactive)
COc1ccc(-c2ccccc2[C@@H]2N[C@H](C(=O)O)CC[C@H]2C)cc1,0.351,0.449,0.671,0.0159,0.107,0.364,-0.568,0.404,-0.361,-0.739 (inactive)
CCC(=O)[C@]12O[C@@]3([C@@H]4C(=O)OCC[C@@H]41)N(CC)C(C)=C(C(=O)OC)[C@@H](c1ccccc1)N3C2=O,1.41,-1.67,0.335,-0.62,0.754,0.111,-0.404,0.373,-0.0702,-0.533 (inactive)
CCC(=O)[C@]12O[C@@]3([C@@H]4C(=O)OCC[C@@H]41)N(Cc1ccccc1)C(C)=C(C(=O)OC)[C@@H](c1ccccc1)N3C2=O,-0.97,-2.31,0.0625,-1.35,-0.65,-0.715,1.27,0.197,-0.803,-1.36 (inactive)
C[N+](C)(C)CCCCNC(=O)[C@H]1C[C@H]2C(=O)NCC(=O)N2[C@H]1c1cccc(OCCO)c1,2.81,0.279,-0.0181,-0.0364,1.49,1.9,-0.776,1.71,0.399,-0.162 (inactive)
C=C(/C(=C/C[C@@H](OC(=O)c1ccncc1)c1ccc(CO)o1)c1cnc2ccccc2c1)C(C)C,1.73,0.969,0.462,0.954,1.32,1.07,0.313,0.949,1.4,-4.43 (inactive)
C[C@@H]1CC[C@H]2C(=O)N3[C@@H](CC[C@@H](C)[C@@H]3c3cccc(N4CCOCC4)c3)C(=O)N2[C@H]1c1cccc(Br)c1,1.52,1.04,-0.0269,0.783,1.12,0.555,2.96,1.15,1.04,-1.13 (inactive)
CO[C@H]1COC(=O)[C@@H](OCc2ccccc2)C=C[C@H](C)[C@@H](OC)COC(=O)[C@H](OCc2ccccc2)C=C[C@@H]1C,-0.12,-0.0882,0.104,-0.305,0.266,0.552,1.99,0.67,-0.244,-1.99 (inactive)
COCC(=C=CC[C@H](O)c1ccc(OCCO)cc1)C[C@H](O)c1ccccn1,-0.0301,0.401,-0.389,-0.263,0.193,0.0116,1.92,0.233,-0.32,-2.45 (inactive)
COC(=O)C1=C(C)N(Cc2ccccc2)c2c(C(=O)OC)c(C(=O)OC)c(C(=O)OC)c(=O)n2[C@@H]1c1ccccc1,-0.0074,0.436,0.39,0.437,0.321,0.528,0.813,0.27,0.292,-1.01 (inactive)
CC(C)(C)OC(=O)CC[C@]1(C(=O)N2CCCCC2)N=C(c2ccc(OCCCO)cc2)O[C@H]1c1ccccc1,1.81,1.2,0.717,0.985,1.24,1.15,1.98,1.01,1.27,-2.85 (inactive)
C[C@@H]1C=CCC(=O)OC[C@H]2O[C@@H](C=C[C@@H]2O)[C@H](C)C=CCC(=O)OC[C@H]2O[C@H]1C=C[C@@H]2O,0.106,-0.145,-0.095,-0.282,1.53,1.83,0.307,1.75,-0.312,-0.304 (inactive)
[N-]=[N+]=Nc1ccccc1C[C@@]1(C(=O)N2CCOCC2)N=C(c2ccc(OCCCO)cc2)O[C@@H]1c1ccccc1N=[N+]=[N-],2.48,1.19,1.41,0.886,1.42,0.667,2.03,0.0674,1.22,-3.69 (inactive)
CC(c1ccccc1)C(O)C1C=CC2C(=O)N(C)C(=O)C2N1N(c1ccccc1)c1ccccc1 (stereo not given),0.69,0.919,0.467,0.948,-0.19,-0.377,0.755,-0.617,1.18,-0.273 (inactive)
Cc1ccc(S(=O)(=O)N2[C@@H](c3ccccc3)C(C(=O)O)=CC[C@H]2c2ccccc2)cc1,-0.247,0.699,0.431,0.175,-0.12,-0.158,-1.38,0.0236,0.33,0.838 (inactive)
O=C1OCC=C[C@H]2OC34C=CCN(Cc5ccccc5)C(=O)[C@H]3N(CCCCCO)C(=O)[C@@H]4[C@@H]12 (stereo not given in full),-0.171,-0.614,0.0672,-0.736,-1.14,-1.24,0.0704,-1.09,-1.29,-0.423 (inactive)
C#CCCCON=C1C[C@@H](O)[C@@H](O)[C@@H]2[C@@H]3C(=O)N(Cc4ccc5c(c4)OCO5)C(=O)[C@@H]3CC[C@H]12,0.833,0.57,0.168,0.573,1.03,0.4,-0.421,1.59,-0.142,0.975 (inactive)
COC(=O)C(CC#Cc1ccc2c(c1)[C@]1(C(=O)N2)[C@H](C(=O)N2CCCCCCC2)[C@H]2C(=O)O[C@H](c3ccccc3)[C@H](c3ccccc3)N2[C@@H]1c1ccc(O)cc1)C(=O)OC,-0.231,-1.54,-0.222,-2.05,-0.408,-1.1,-1.03,-0.227,-1.42,-0.269 (inactive)
O=C(NCc1ccccc1)c1ccc(Br)cc1[N+](=O)[O-],-0.26,0.292,-0.1,-0.0828,0.405,0.465,0.543,0.505,0.352,-0.941 (inactive)
Cc1ccc([C@@H]2CC=C(C(=O)O)[C@H](c3ccccc3)N2S(=O)(=O)c2ccc(C)cc2)cc1,2.65,1.24,0.574,0.894,-0.358,-0.847,-1.47,-0.691,1.35,1.33 (inactive)
C=CCN1C(=O)[C@]2(O[C@H](CCn3cc(CCO)nn3)[C@@H]([Si](C)(C)c3ccc(OC)cc3)[C@@H]2C)c2cc(NC(=O)c3ccc(OC)cc3)ccc21,0.94,1.14,0.611,0.708,1.35,1.2,2.37,1.01,0.816,-2.28 (inactive)
C[C@H]1NC(=O)[C@@H](C)NC(=O)[C@@]23C(=O)N[C@@H](Cc4ccccc4)C2[C@H](C)[C@@]2(C)O[C@H]2C3/C=C/C/C=C\CNC1=O (stereo not given in full),-0.759,-1.84,-0.801,-0.388,0.117,0.0213,1.07,-0.0767,0.0969,-0.919 (inactive)
